Data: PubChem BioAssay (NCATS)
Results filed as inconclusive are left out. A number with no mark means an inactive call. Calls of active or inactive are those of the source. The call rests on the fitted dose curve; in most records, active means well fitted cell-killing curve with a large enough effect; inconclusive means small, poorly fitted or top-dose-only effect, or effect the other way; inactive means no such curve, though single readings can be large or run the other way.

assay: Viability qHTS for spleen associated tyrosine kinase inhibitor (SYKi) naive MV4-11 cells (AID 1963823); settings: MV4-11 AML viability, CellTiter-Glo luminescence, 72 h; series mostly up to 45 µM; viability (% of control): at the top concentration; further: nearly all actives have a fitted effect of over 40% in size
Method in brief: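 Luminescence from CellTiter-Glo, developed 10 min at room temperature, gave viability of MV4-11 cells never exposed to SYK inhibitor. Cells (500/well) had been incubated with compounds for 72 hr under standard culture conditions.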
Potency means the concentration at half of the fitted maximal effect.

| SMILES | Potency | viability (% of control) |
| --- | --- | --- |
| Cc1nc(C#Cc2ccnc(Cl)c2)c(C)n1-c1ccc(OC(F)(F)F)cc1 | 20.6 µM (active) | – |
| C/C=C1\[C@H](O[C@@H]2O[C@H](CO)[C@@H](O)[C@H](O)[C@H]2O)OC=C(C(=O)OCCc2ccc(O)cc2)[C@H]1CC(=O)OCCc1ccc(O)cc1 | – | 67.2% [at 17.3 µM] |
| C[C@@H]1[C@H]2[C@H](O[C@@H]3O[C@H](CO)[C@@H](O)[C@H](O)[C@H]3O)OC=C(C(=O)O)[C@H]2C[C@@H]1OC(=O)/C=C/c1ccc(O)cc1 | – | 87.9% [at 17.3 µM] |
| COc1ccc(/C=C/C(=O)O[C@@H]2[C@@H](O)[C@H](C)O[C@@H](OC3C4C=COC(O[C@@H]5O[C@H](CO)[C@@H](O)[C@H](O)[C@H]5O)C4C4(CO)OC34)[C@@H]2O)cc1OC (stereo partly drawn) | – | 91.2% [at 17.3 µM] |
| C[C@@H]1CC[C@H]2C(C)(C)[C@H](O)[C@H](O)C[C@]2(C)[C@@]12Cc1c(O)cc3c(c1O2)CNC3=O | – | 67.7% |
| Cc1ccc(NC(=O)c2ccc(CN3CC[C@H](N(C)C)C3)c(C(F)(F)F)c2)cc1Nc1nccc(-c2cncnc2)n1 | 6.32 µM (active) | – |
| COc1cccc(-c2cn(-c3ccc(CCN4CCC(O)CC4)cc3)c3ncnc(N)c23)c1 | 2.06 µM (active) | – |
| CC1C(=O)OCC2=CCN3CCC(OC(=O)C(C)(O)C1(C)O)C23 (stereo not drawn) | – | 72.2% |
| Cc1cc(C(=O)N2Cc3cnn(C)c3Nc3ccccc32)ccc1CNC(=O)N1CCN(Cc2cc(O)cc(O)c2)CC1 | – | 84.6% |
| CC1(C)CC[C@]2(C(=O)O)[C@H](O)C[C@]3(C)C(=CCC4[C@@]5(C)CC[C@H](O[C@@H]6O[C@H](CO[C@@H]7OC[C@H](O)[C@H](O)[C@H]7O[C@@H]7OC[C@@H](O)[C@H](O)[C@H]7O)[C@@H](O)[C@H](O)[C@H]6O[C@@H]6O[C@H](CO)[C@@H](O)[C@H](O)[C@H]6O)C(C)(C)C5CC[C@]43C)[C@@H]2C1 (stereo partly drawn) | – | 92.2% [at 9.25 µM] |
| CC1(C)CCC[C@@]2(C)C1[C@H](OC(=O)/C=C/C=C/C(=O)O)C=C1COC(=O)[C@@]12O (stereo partly drawn) | – | 94.7% |
| Nc1nc(OC(c2ccc(-c3cccc(F)c3)cc2)C(F)(F)F)cc(-c2ccc(C[C@H](N)C(=O)O)cc2)n1 (stereo partly drawn) | 18.6 µM (active) | – |
| CO[C@H]1/C=C/O[C@@]2(C)Oc3c(C)c(O)c4c(O)c(c(/C=N\N5CCN(C6CCCC6)CC5)c(O)c4c3C2=O)NC(=O)/C(C)=C\C=C\[C@H](C)[C@H](O)[C@@H](C)[C@@H](O)[C@@H](C)[C@H](OC(C)=O)[C@@H]1C | 18.6 µM (active) | – |
| N#Cc1c(Oc2ccc(F)c(NC(=O)Cc3cccc(C(F)(F)F)c3)c2)ccc2nc(NC(=O)C3CC3)sc12 | 1.46 µM (active) | – |
| CCOc1cn(-c2ccc(F)cc2C)nc1C(=O)Nc1ccc(Oc2ccnc3cc(OC)c(OC)cc23)c(F)c1 | 0.259 µM (active) | – |
| Cc1ccc(OCCSc2ncccn2)c(Br)c1 | – | 55.1% |
| CN(Cc1ccc(C(=O)O)cc1)c1ccc(OCc2c(-c3c(Cl)cccc3Cl)noc2C2CC2)nc1C(F)(F)F | 20.6 µM (active) | – |
| O=C(O)CC(=O)OC[C@H]1O[C@@H](Oc2ccc3c(c2)OC[C@H]2c4cc5c(cc4O[C@@H]32)OCO5)[C@H](O)[C@@H](O)[C@@H]1O | – | 88.1% [at 17.3 µM] |
| NC(=O)c1cccc2[nH]c(-c3ccc(C4CCCN4)cc3F)nc12 (stereo not drawn) | 13 µM (active) | – |

assay: Viability qHTS for spleen associated tyrosine kinase inhibitor (SYKi) drug resistant MV4-11 cells (AID 1963824); settings: SYKi-resistant MV4-11 viability, CellTiter-Glo, 72 h; series mostly up to 45 µM; viability, % of control: at the top concentration; further: nearly all actives have a fitted effect of over 35% in size
Method in brief: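 SYK-inhibitor-resistant MV4-11 AML cells were seeded at 500 per well onto compound and cultured 72 hours (37 °C, 5% CO2). CellTiter-Glo was then added, and after 10 min at room temperature, luminescence gave viability.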

| SMILES | Potency | viability, % of control |
| --- | --- | --- |
| C[C@@H]1CC[C@]2(C(=O)O)CC[C@]3(C)C(=CCC4[C@@]5(C)C[C@@H](O)[C@@H](O)C(C)(C)C5CC[C@]43C)C2[C@]1(C)O (stereo partly drawn) | 3.55 µM (active) | – |
| CC(C)(O)c1ccc2c(c1)C(=O)CC1[C@](C)(CO)CCC[C@]21C (stereo partly drawn) | – | 71.4% |
| CCC(=O)N1CCc2cc(OC)c(O)cc2C1 | – | 95.8% |
| C=C(C)C(=O)OC1[C@@H]2C(=C)C(=O)O[C@@H]2C[C@@H](C)[C@@H]2C=CC(=O)[C@@]12C (stereo partly drawn) | 2.86 µM (active) | – |
| O=C1c2c(O[C@@H]3O[C@H](CO)[C@@H](O)[C@H](O)[C@H]3O)cc(O)cc2OC1(O)Cc1ccc(O)cc1 (stereo partly drawn) | 3.17 µM (active) | – |
| CC(C)(N)c1cc(C(=O)N[C@@H]2CCc3ccc(Oc4ccnc5c4CCC(=O)N5)cc3C2)cc(C(F)(F)F)c1 | 1.3 µM (active) | – |
| CNC(=O)O[C@H]1COc2ccc(N3CCN(C4COC4)CC3)cc2[C@@H]1NC(=O)c1ccc(F)cc1 | – | 82.1% |
| Cc1cccc(/C=N/Nc2cc(N3CCOCC3)n3nc(-c4ccncc4)cc3n2)c1 | 0.291 µM (active) | – |
| C=C1[C@H]2CC[C@H](C(=O)O)[C@@]23CC[C@H](C3)C1(C)C | – | 49.4% |
| Cc1cn2c(n1)Cc1ccc(Cl)cc1C(c1ccc(N)cc1)=N2 | 18.4 µM (active) | – |
| COc1cc(C)c(C(=O)Oc2cc(C)c(C(=O)Oc3cc(C)c(C(=O)NC(C)C(=O)O)c(O)c3)c(O[C@@H]3O[C@H](CO)[C@@H](O)[C@H](O)[C@H]3OC(C)=O)c2)c(OC)c1 (stereo partly drawn) | – | 80.3% [at 17.3 µM] |
| NC(=O)c1cccc(-c2cc(O)cc(OC(=O)NC3CCCCC3)c2)c1 | – | 62.5% [at 17.3 µM] |
| COC(=O)N[C@H](C(=O)N1CCC[C@H]1c1ncc(-c2ccc(-c3ccc(-c4cnc([C@@H]5CCCN5C(=O)[C@@H](NC(=O)OC)C(C)C)[nH]4)cc3)cc2)[nH]1)C(C)C | 16.6 µM (active) | – |
| NS(=O)(=O)c1ccc(N=Nc2c(O)[nH]c3ccc(Br)cc23)cc1 | 1.03 µM (active) | – |
| C=C1[C@H](OC(C)=O)[C@H]2[C@@H](OC(C)=O)[C@](C)(OC(C)=O)C[C@]2(OC(C)=O)C(=O)[C@H](C)/C=C/C(C)(C)C(=O)[C@H](OC(=O)C(C)C)[C@H]1OC(C)=O | – | 88.5% [at 17.3 µM] |
| CC1(C)CC2C3=CCC4C5(C)CCC(OC6OC(CO)C(O)C(OC7OC(CO)C(O)C(OC8OC(CO)C(O)C(OC9OC(COC%10OC(CO)C(O)C(O)C%10O)C(O)C(O)C9O)C8O)C7O)C6O)C(C)(C)C5CCC4(C)C3(C)CCC2(C(=O)O)CC1O (stereo not drawn) | – | 99.5% [at 9.25 µM] |
| O=C(/C=C/c1ccc(O)c(O)c1)O[C@H]1[C@@H]2C=CO[C@@H](O[C@@H]3O[C@H](CO)[C@@H](O)[C@H](O)[C@H]3O)[C@@H]2[C@@]2(CO)O[C@@H]12 | – | 103% [at 17.3 µM] |
| CCCCCCc1cccc(NC(=O)[C@H](N)CCP(=O)(O)O)c1 | – | 99.2% [at 9.25 µM] |
| CC1OC(OC2C(O)C(OC3CCC4(C)C(CCC5(C)C4CC=C4C6CC(C)(COC7OC(CO)C(O)C(O)C7O)CC(O)C6(C)CCC45C)C3(C)C)OC(C(=O)O)C2O)C(O)C(O)C1OC1OCC(O)C(O)C1O (stereo not drawn) | – | 85% [at 9.25 µM] |
| C/C(=C\CCC(C)C1CC(O)C2(C)C3CCC4C(C)(C)C(OC5OCC(O)C(O)C5O)CCC45CC35CC(O)C12C)C(=O)O (stereo not drawn) | – | 74.1% [at 17.3 µM] |

| SMILES | Potency | viability, % of control |
| --- | --- | --- |
| Cc1nc(C#Cc2ccnc(Cl)c2)c(C)n1-c1ccc(OC(F)(F)F)cc1 | 23.1 µM (active) | – |
| C/C=C1\[C@H](O[C@@H]2O[C@H](CO)[C@@H](O)[C@H](O)[C@H]2O)OC=C(C(=O)OCCc2ccc(O)cc2)[C@H]1CC(=O)OCCc1ccc(O)cc1 | – | 75.2% [at 17.3 µM] |
| C[C@@H]1[C@H]2[C@H](O[C@@H]3O[C@H](CO)[C@@H](O)[C@H](O)[C@H]3O)OC=C(C(=O)O)[C@H]2C[C@@H]1OC(=O)/C=C/c1ccc(O)cc1 | – | 111% [at 17.3 µM] |
| COc1ccc(/C=C/C(=O)O[C@@H]2[C@@H](O)[C@H](C)O[C@@H](OC3C4C=COC(O[C@@H]5O[C@H](CO)[C@@H](O)[C@H](O)[C@H]5O)C4C4(CO)OC34)[C@@H]2O)cc1OC (stereo partly drawn) | – | 107% [at 17.3 µM] |
| C[C@@H]1CC[C@H]2C(C)(C)[C@H](O)[C@H](O)C[C@]2(C)[C@@]12Cc1c(O)cc3c(c1O2)CNC3=O | – | 101% |
| Cc1ccc(NC(=O)c2ccc(CN3CC[C@H](N(C)C)C3)c(C(F)(F)F)c2)cc1Nc1nccc(-c2cncnc2)n1 | 7.23 µM (active) | – |
| COc1cccc(-c2cn(-c3ccc(CCN4CCC(O)CC4)cc3)c3ncnc(N)c23)c1 | 2.31 µM (active) | – |
| CC1C(=O)OCC2=CCN3CCC(OC(=O)C(C)(O)C1(C)O)C23 (stereo not drawn) | – | 86.2% |
| Cc1cc(C(=O)N2Cc3cnn(C)c3Nc3ccccc32)ccc1CNC(=O)N1CCN(Cc2cc(O)cc(O)c2)CC1 | – | 116% |
| CC1(C)CC[C@]2(C(=O)O)[C@H](O)C[C@]3(C)C(=CCC4[C@@]5(C)CC[C@H](O[C@@H]6O[C@H](CO[C@@H]7OC[C@H](O)[C@H](O)[C@H]7O[C@@H]7OC[C@@H](O)[C@H](O)[C@H]7O)[C@@H](O)[C@H](O)[C@H]6O[C@@H]6O[C@H](CO)[C@@H](O)[C@H](O)[C@H]6O)C(C)(C)C5CC[C@]43C)[C@@H]2C1 (stereo partly drawn) | – | 103% [at 9.25 µM] |
| CC1(C)CCC[C@@]2(C)C1[C@H](OC(=O)/C=C/C=C/C(=O)O)C=C1COC(=O)[C@@]12O (stereo partly drawn) | – | 103% |
| Nc1nc(OC(c2ccc(-c3cccc(F)c3)cc2)C(F)(F)F)cc(-c2ccc(C[C@H](N)C(=O)O)cc2)n1 (stereo partly drawn) | 18.6 µM (active) | – |
| CO[C@H]1/C=C/O[C@@]2(C)Oc3c(C)c(O)c4c(O)c(c(/C=N\N5CCN(C6CCCC6)CC5)c(O)c4c3C2=O)NC(=O)/C(C)=C\C=C\[C@H](C)[C@H](O)[C@@H](C)[C@@H](O)[C@@H](C)[C@H](OC(C)=O)[C@@H]1C | 11.8 µM (active) | – |
| N#Cc1c(Oc2ccc(F)c(NC(=O)Cc3cccc(C(F)(F)F)c3)c2)ccc2nc(NC(=O)C3CC3)sc12 | 1.64 µM (active) | – |
| CCOc1cn(-c2ccc(F)cc2C)nc1C(=O)Nc1ccc(Oc2ccnc3cc(OC)c(OC)cc23)c(F)c1 | 0.651 µM (active) | – |
| Cc1ccc(OCCSc2ncccn2)c(Br)c1 | – | 70.1% |
| CN(Cc1ccc(C(=O)O)cc1)c1ccc(OCc2c(-c3c(Cl)cccc3Cl)noc2C2CC2)nc1C(F)(F)F | 16.4 µM (active) | – |
| O=C(O)CC(=O)OC[C@H]1O[C@@H](Oc2ccc3c(c2)OC[C@H]2c4cc5c(cc4O[C@@H]32)OCO5)[C@H](O)[C@@H](O)[C@@H]1O | – | 106% [at 17.3 µM] |
| NC(=O)c1cccc2[nH]c(-c3ccc(C4CCCN4)cc3F)nc12 (stereo not drawn) | 16.4 µM (active) | – |
